Screening results as filed in PubChem.
Sampled rows, rich in hits. Any-hit rate of the full collection: about 1.3%.
LANA-H2B inh: blocks KSHV LANA binding to histone H2A/H2B; cell-free LANA-H2A/H2B peptide, fluorescence polarization; inhibition, % (test concentration not listed); hit rate 0.6% among 320,000; AID 2629; in the data active means inhibition mostly above about 10%, no sharp cut-off; inactive means mostly below about 6.7%
Target sequence (Q9QR71 whole entry, looked up): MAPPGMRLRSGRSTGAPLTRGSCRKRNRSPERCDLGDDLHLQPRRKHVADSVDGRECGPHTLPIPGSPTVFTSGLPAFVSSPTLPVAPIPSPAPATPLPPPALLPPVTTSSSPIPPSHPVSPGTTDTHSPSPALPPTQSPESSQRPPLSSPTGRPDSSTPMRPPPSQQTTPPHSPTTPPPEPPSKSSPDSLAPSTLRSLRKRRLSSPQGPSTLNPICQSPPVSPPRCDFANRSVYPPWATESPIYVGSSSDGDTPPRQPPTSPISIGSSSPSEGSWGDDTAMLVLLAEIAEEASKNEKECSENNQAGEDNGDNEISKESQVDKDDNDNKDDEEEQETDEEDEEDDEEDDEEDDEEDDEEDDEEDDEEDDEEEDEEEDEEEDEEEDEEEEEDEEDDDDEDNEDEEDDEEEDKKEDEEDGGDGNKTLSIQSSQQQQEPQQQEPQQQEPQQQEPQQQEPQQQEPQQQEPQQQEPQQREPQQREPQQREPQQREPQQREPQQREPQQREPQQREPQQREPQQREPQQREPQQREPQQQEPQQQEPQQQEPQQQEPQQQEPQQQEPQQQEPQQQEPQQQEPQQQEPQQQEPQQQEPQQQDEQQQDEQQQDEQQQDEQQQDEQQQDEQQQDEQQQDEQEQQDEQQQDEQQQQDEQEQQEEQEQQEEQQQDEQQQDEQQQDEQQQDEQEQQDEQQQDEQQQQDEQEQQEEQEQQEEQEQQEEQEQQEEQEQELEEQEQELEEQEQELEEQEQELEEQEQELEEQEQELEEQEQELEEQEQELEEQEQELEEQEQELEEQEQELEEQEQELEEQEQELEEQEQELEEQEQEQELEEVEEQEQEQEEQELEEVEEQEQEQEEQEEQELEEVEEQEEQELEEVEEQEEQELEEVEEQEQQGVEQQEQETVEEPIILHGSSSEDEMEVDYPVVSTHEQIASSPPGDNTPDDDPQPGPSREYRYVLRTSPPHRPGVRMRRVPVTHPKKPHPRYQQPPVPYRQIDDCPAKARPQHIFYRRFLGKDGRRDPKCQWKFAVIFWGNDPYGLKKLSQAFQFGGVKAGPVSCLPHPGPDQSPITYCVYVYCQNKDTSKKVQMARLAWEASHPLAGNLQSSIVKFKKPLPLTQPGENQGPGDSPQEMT
RTF Ca sens act: increases calcium sensitivity of human cardiac regulated thin filaments; P19429+P45379; IANBD-labeled TnC RTF fluorescence at EC20 calcium; 0% EC20 calcium, 100% full calcium; activation, % at 7.2 µM; hit rate 0.24% among 340,000;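 active means activation above the mean over all tested compounds plus 3 SD, cut at about 30% in these data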;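 further: rise in fluorescence read as greater calcium sensitivity of cardiac thin filaments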
eLon inh: E. coli protease La inhibition; P0A9M0; purified E. coli Lon protease, fluorescence polarization; inhibition, % at 7.94 µM; hit rate 0.42% among 360,000; AID 602123; in the data active means inhibition above about 13%, passing the limit was not always enough;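 further: 0% = enzyme with probe and DMSO and 100% = no enzyme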
Keap1-Nrf2 PPI: Keap1-Nrf2 (human) interaction inhibition; hit rate 0.15% among 340,000; AID 504523; inhibition, % at 9.4 µM; Q14145; Keap1 Kelch-Nrf2 peptide fluorescence polarization, 1536-well; in the data active means inhibition above about 12%;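 further: human Keap1 Kelch domain with fluorescein labeled Nrf2 9mer peptide probe; 0% = neutral control wells and 100% = peptide positive control; higher means more block of Keap1 binding to Nrf2 peptide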
RTF Ca sens inh: cardiac RTF calcium desensitization; P19429+P45379; IANBD-labeled cardiac RTF, Ca2+ fluorescence; inhibition, % at 7.15 µM; hit rate 0.12% among 340,000; AID 493244;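 active means inhibition above the mean inhibition of all tested compounds plus 3 SD, cut at about 17% in these data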;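 further: assay run at fixed EC70 calcium of 1.6 mM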
LANA DNA inh: KSHV C-LANA DNA binding inhibition | MBP-C-LANA/FAM-LBS DNA binding, fluorescence polarization | hit rate 0.078% among 340,000 | AID 504423 | inhibition, % at 9 µM;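 active means highest replicate inhibition at or above 60% at 9 µM, even if other replicates fall short; inactive means all replicates below 60% inhibition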;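 further: 0% = neutral control wells and 100% = 4 µM acridine orange control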
RTF inh confirm: confirmation of inhibitors of cardiac thin filament calcium sensitivity. shares compounds with RTF Ca sens inh. reconstituted cardiac thin filaments, calcium sensitivity fluorescence. inhibition, % at 7.15 µM. hit rate 8% among 360. AID 504635; in the data active means inhibition above about 18%
Keap1 Kelch bind: binds and thermally shifts human Keap1 Kelch domain. shares compounds with Keap1-Nrf2 PPI. Keap1 Kelch thermal shift, delta Tm; hits give high values. max delta Tm, degrees C. hit rate 8% among 400. AID 651823; in the data active means max delta Tm above about 0.48 degrees C
Dye-only ctr: shifts Sypro Orange melt without protein, a false positive; Sypro Orange dye-only thermal melt, no protein, delta Tm; top dose 26 µM; delta Tm, degrees C (test concentration not listed); 140 tested, under 10 active; AID 651858; shares compounds with Keap1-Nrf2 PPI;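 active means at highest dose tested, delta Tm positive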
Active calls of the source: *; ! = a repeat was not active.

Cc1c(C(=O)c2cccc3ccccc23)c2cccc3c2n1[C@H](CN1CCOCC1)CO3 was read as LANA-H2B inh 1, RTF Ca sens act -4, eLon inh -4, Keap1-Nrf2 PPI 6, RTF Ca sens inh -4 and LANA DNA inh -4.
c1ccc2c(c1)[IH]c1ccccc1-2 was read as RTF Ca sens act 0, eLon inh -2, Keap1-Nrf2 PPI -4, RTF Ca sens inh 9 and LANA DNA inh 0.
CCCNS(=O)(=O)c1ccc(OCC(=O)N2CCN(Cc3ccc4c(c3)OCO4)CC2)cc1 was read as LANA-H2B inh -6, RTF Ca sens act 3, eLon inh -4, Keap1-Nrf2 PPI -3, RTF Ca sens inh 18*, LANA DNA inh -1 and RTF inh confirm -3.
For CCOC(=O)c1ccc(N2C(=O)CC(N3CC=C(c4ccc(F)cc4)CC3)C2=O)cc1 (stereo not drawn) the results were LANA-H2B inh -13, RTF Ca sens act 4, eLon inh -17, Keap1-Nrf2 PPI -1, RTF Ca sens inh -1 and LANA DNA inh 1.
For COc1ccc(-n2c(CNCCc3ccc(C)cc3)nc3ccccc3c2=O)cc1 the results were LANA-H2B inh 2, RTF Ca sens act 1, eLon inh -5, Keap1-Nrf2 PPI 36*, RTF Ca sens inh -3, LANA DNA inh 18, Keap1 Kelch bind -0.19 and Dye-only ctr -28.
Screening NC(=O)c1ccc(OCCC(O)N2CC=C(c3ccc(F)cc3)CC2)cc1 (stereo not drawn) returned LANA-H2B inh -5, RTF Ca sens act -2, eLon inh 3, Keap1-Nrf2 PPI 0, RTF Ca sens inh 95*, LANA DNA inh -1 and RTF inh confirm -4.
For COCCCNP1(=O)OCC(C)([N+](=O)[O-])CO1 (stereo not drawn) the results were RTF Ca sens act 1, eLon inh 0, Keap1-Nrf2 PPI -2, RTF Ca sens inh 1 and LANA DNA inh -2.
For O=C(O)c1cccc2c1NC(C(=O)O)C1CC(Sc3ccccc3[N+](=O)[O-])C(Cl)C21 (stereo not drawn) the results were RTF Ca sens act -37, eLon inh 15, Keap1-Nrf2 PPI 31*, RTF Ca sens inh 56*, LANA DNA inh 132* and Keap1 Kelch bind 1*.
For COCCNC(=O)Cn1cc(/C=C2\C(=O)NC(=O)N(c3cccc(C)c3C)C2=O)c2ccccc21 the results were LANA-H2B inh -18, RTF Ca sens act 3, eLon inh -128, Keap1-Nrf2 PPI 20*, RTF Ca sens inh -10, LANA DNA inh 53, Keap1 Kelch bind -0.22 and Dye-only ctr -30.
CC(NC(=O)N1CC1(C)C)c1ccccc1 (stereo not drawn) was read as RTF Ca sens act 3, eLon inh -8, Keap1-Nrf2 PPI 0, RTF Ca sens inh -1 and LANA DNA inh 6.
CCCCCCCCC(=O)NCc1ccc(O)c(OC)c1 was read as LANA-H2B inh -11, RTF Ca sens act 3, eLon inh -2, Keap1-Nrf2 PPI -1, RTF Ca sens inh 19*, LANA DNA inh 1 and RTF inh confirm -3.
`O=c1[nH]c(=O)n(-c2ccccc2)c(O)c1/C=C/C=Nc1ccccc1` gave LANA-H2B inh -12, RTF Ca sens act 78*, eLon inh inactive, Keap1-Nrf2 PPI -108, RTF Ca sens inh -71 and LANA DNA inh -26.
CC1CCCC(NC(=O)COC(=O)c2cn(C)c3ccccc23)C1C (stereo not drawn) was read as LANA-H2B inh -2, RTF Ca sens act -4, eLon inh 1, Keap1-Nrf2 PPI -4, RTF Ca sens inh -5 and LANA DNA inh 1.
`C[C@]12CCC3C(CC[C@H]4C[C@@H](O)[C@H](O)C[C@]34C)C1CC[C@@H]2O` (stereo partly drawn) gave LANA-H2B inh 0, RTF Ca sens act 18, eLon inh -11, Keap1-Nrf2 PPI -3, RTF Ca sens inh -24 and LANA DNA inh -1.
For C[N+]1(C)C2CC(OC(=O)C(CO)c3ccccc3)CC1C1OC12 (stereo not drawn) the results were LANA-H2B inh 0, RTF Ca sens act 2, eLon inh 0, Keap1-Nrf2 PPI -5, RTF Ca sens inh 0 and LANA DNA inh -2.
`COc1cc2c(C(=O)O)c(C)n(C)c2cc1Br` gave LANA-H2B inh -1, RTF Ca sens act 7, eLon inh 0, Keap1-Nrf2 PPI -4, RTF Ca sens inh -1 and LANA DNA inh 0.
`COC(=O)C1=C(c2c(C)noc2C)C[C@@H]2CC[C@H]1N2C(=O)NC1Cc2ccccc2C1` gave LANA-H2B inh 0, RTF Ca sens act -3, eLon inh -2, Keap1-Nrf2 PPI 1, RTF Ca sens inh -13 and LANA DNA inh 0.
Cc1nc2cc(F)ccc2n1C1CCN(Cc2nnnn2CCc2ccccc2)CC1 was read as LANA-H2B inh 1, RTF Ca sens act 3, eLon inh -3, Keap1-Nrf2 PPI 1, RTF Ca sens inh 18*, LANA DNA inh 0 and RTF inh confirm -3.
`CC[C@H](C)/C=C(C)/C=C/C1=CC2=C(Cl)C(=O)[C@](C)(OC(C)=O)C(=O)C2=CO1` gave RTF Ca sens act -35, eLon inh 12, Keap1-Nrf2 PPI -9, RTF Ca sens inh 39*, LANA DNA inh 23 and RTF inh confirm 21*.
For N#Cc1ncc(N=Cc2ccc(N(CCCl)CCCl)cc2)s1 the results were RTF Ca sens act 9, eLon inh -7, Keap1-Nrf2 PPI 1, RTF Ca sens inh -3 and LANA DNA inh -5.
For CCn1cc(C=C2C(=O)NC(=O)NC2=O)c2ccccc21 the results were LANA-H2B inh -7, RTF Ca sens act 1, eLon inh -25, Keap1-Nrf2 PPI 21*, RTF Ca sens inh -4, LANA DNA inh 29 and Keap1 Kelch bind -0.08.
COc1ccc(-n2c(O)c(/C(C)=N/Nc3ccccc3)c(=O)[nH]c2=O)cc1 was read as LANA-H2B inh 0, RTF Ca sens act 12, eLon inh -8, Keap1-Nrf2 PPI -7, RTF Ca sens inh -4 and LANA DNA inh 4.
`NCCc1cc(O)c(O)cc1O` gave RTF Ca sens act -9, eLon inh 2, Keap1-Nrf2 PPI 1, RTF Ca sens inh 26*!, LANA DNA inh 2 and RTF inh confirm 3.
`C[CH2][Hg][S]c1ccccc1C(=O)O` gave LANA-H2B inh 1, RTF Ca sens act inactive, eLon inh 0, Keap1-Nrf2 PPI inactive, RTF Ca sens inh active, LANA DNA inh 0 and RTF inh confirm inactive.
CC(C)COC(=O)c1ccccc1C(=O)OCC(C)C was read as LANA-H2B inh 0, RTF Ca sens act 14, eLon inh -5, Keap1-Nrf2 PPI -4, RTF Ca sens inh -4 and LANA DNA inh 2.
